Common to all, as to assay: protein-binding microarray (PBM); PBM: ~300 nM protein, 6 mM HEPES pH 7.8, 80 mM KCl, 0.5 mM EDTA, 0.5 mM EGTA, 6% glycerol, 35 ng/ul poly-dIdC, 1% milk, 1 h, room temperature; Ap Aiptasia and Nv Nematostella (sea anemones) / Co Capsaspora / Aq Amphimedon (sponge) / Dm Drosophila / Hu human; RHD is the Rel homology domain; high values mean tight binding
Common to all, as to conditions: dsDNA, one strand shown

Assay [1] deals with T1, GST-Ap-NF-kB RHD (Exaiptasia pallida (Aiptasia), UniProt A0A913YAJ5 2-422).
T1 sequence: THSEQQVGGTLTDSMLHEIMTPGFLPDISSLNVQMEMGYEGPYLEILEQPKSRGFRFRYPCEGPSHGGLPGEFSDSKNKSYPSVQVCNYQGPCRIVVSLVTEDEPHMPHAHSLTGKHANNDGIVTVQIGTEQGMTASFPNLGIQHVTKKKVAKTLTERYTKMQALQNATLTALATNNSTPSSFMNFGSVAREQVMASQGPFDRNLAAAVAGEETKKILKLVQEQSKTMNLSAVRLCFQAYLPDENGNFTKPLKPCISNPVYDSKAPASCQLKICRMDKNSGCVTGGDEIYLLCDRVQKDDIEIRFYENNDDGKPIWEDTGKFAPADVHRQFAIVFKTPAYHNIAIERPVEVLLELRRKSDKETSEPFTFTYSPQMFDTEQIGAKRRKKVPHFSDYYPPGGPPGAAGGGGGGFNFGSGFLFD

Assay [2] has as its target T2, GST-Nv-NF-kB (Cys allele) (Nematostella vectensis, UniProt E5G601 2-411).
T2 sequence: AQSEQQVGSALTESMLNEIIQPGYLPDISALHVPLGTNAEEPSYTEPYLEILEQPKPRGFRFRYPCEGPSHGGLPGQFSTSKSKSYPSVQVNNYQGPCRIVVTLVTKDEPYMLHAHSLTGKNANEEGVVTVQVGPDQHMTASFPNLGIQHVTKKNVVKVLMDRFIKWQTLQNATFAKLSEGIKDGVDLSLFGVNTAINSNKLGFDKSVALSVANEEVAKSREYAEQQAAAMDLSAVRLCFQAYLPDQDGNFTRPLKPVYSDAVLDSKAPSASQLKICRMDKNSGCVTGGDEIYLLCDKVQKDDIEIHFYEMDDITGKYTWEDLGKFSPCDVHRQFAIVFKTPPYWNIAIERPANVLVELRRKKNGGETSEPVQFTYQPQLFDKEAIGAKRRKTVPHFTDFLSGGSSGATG

The target in assay [3] is T3, GST-Nv-NF-kB (Ser allele) (Nematostella vectensis, UniProt A7UNT2 2-411).
T3 sequence: T2 sequence with Q21R, C66S, S207N, E215Q, V217A, E225K, A268E, D399E

Assay [4] has as its target T4, GST-Co-NF-kB (Capsaspora owczarzaki, UniProt F1ARL5 200-546).
T4 sequence: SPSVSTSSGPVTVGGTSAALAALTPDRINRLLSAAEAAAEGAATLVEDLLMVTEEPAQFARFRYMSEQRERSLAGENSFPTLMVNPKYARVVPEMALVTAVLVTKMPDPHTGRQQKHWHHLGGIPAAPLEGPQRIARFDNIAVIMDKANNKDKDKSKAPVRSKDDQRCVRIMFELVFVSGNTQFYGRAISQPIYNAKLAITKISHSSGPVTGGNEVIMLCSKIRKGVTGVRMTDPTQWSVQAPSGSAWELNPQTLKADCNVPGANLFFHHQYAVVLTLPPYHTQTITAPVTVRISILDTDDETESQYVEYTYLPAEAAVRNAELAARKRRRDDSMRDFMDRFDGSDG

Assay [5] concerns the target T5, GST-Dm-Relish (Drosophila melanogaster, UniProt Q94527 99-473).
T5 sequence: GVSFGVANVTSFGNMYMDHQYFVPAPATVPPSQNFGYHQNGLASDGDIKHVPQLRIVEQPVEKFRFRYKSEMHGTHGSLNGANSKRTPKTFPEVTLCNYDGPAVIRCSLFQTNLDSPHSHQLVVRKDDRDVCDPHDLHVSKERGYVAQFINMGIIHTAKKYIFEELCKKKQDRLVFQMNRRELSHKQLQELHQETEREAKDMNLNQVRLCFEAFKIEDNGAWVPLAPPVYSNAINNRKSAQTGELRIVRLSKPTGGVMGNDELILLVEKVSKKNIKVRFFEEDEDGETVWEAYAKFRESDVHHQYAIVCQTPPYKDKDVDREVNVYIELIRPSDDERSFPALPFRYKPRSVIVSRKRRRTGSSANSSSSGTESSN

Assay [6] deals with T6, GST-Aq-NF-kB (Amphimedon queenslandica, UniProt A9Y5G7 2-389).
T6 sequence: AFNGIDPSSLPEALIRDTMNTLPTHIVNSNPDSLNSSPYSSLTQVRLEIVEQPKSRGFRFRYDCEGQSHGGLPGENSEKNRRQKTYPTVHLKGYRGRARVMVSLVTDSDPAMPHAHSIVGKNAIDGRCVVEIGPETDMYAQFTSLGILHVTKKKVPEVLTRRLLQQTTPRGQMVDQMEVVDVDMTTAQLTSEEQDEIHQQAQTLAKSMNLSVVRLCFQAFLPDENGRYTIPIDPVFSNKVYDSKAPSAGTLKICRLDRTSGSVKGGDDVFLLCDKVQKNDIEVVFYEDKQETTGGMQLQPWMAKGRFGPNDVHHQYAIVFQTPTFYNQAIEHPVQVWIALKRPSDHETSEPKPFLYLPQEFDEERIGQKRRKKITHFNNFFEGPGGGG

Assay [7] addresses GST-Hu-p50 (Homo sapiens, UniProt P19838 7-356).

The results in this text go back to article PMC5700166.

Residue numbers refer to the chain shown, from its start.

Chain of GST-Hu-p50 (P19838 7-356): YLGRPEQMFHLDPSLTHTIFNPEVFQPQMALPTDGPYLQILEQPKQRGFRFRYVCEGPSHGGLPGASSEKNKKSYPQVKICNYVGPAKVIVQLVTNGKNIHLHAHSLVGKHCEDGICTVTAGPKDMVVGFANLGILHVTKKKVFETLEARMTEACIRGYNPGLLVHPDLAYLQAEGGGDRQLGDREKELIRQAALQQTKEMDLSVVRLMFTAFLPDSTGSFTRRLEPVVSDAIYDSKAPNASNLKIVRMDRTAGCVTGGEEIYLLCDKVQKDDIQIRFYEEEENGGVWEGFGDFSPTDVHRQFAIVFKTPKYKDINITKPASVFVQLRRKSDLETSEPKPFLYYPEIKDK

For “CCGATTAACATCACCTTTTCCCCTGATGTTAATCGGGTCTTGATTCGCTTGACGCTGCTG”, the binding signal in assay [1] is 6.24 z-score; in assay [2], 6.89 z-score; in assay [3], 8.88 z-score; in assay [4], 8.71 z-score; in assay [5], 2.77 z-score; in assay [6], 4.69 z-score. The same sequence came in with a binding signal in assay [7] of 5.94 z-score.

With “CCGATTAACATCACATTTTTCCCTGATGTTAATCGGGTCTTGATTCGCTTGACGCTGCTG”, the binding signal is 3.43 z-score in assay [1]; 5.03 z-score in assay [2]; 7.3 z-score in assay [3]; 5.64 z-score in assay [4]; 2.56 z-score in assay [5]; 4.26 z-score in assay [6]. In assay [7], this sequence registered a binding signal of 3.84 z-score.

Take “CCGATTAACATCAAAATCCCGGGTGATGTTAATCGGGTCTTGATTCGCTTGACGCTGCTG”: the binding signal in assay [1] was found to be 3.32 z-score; in assay [2] it was 2.32 z-score; in assay [3], 2.26 z-score; in assay [4] it was 1.42 z-score; in assay [5], 6.58 z-score; in assay [6], 3.23 z-score. The sequence also displayed a binding signal in assay [7] of 3.3 z-score.

As for “CCGATTAACATCAGGGAAACCCCTGATGTTAATCGGGTCTTGATTCGCTTGACGCTGCTG”, the binding signal in assay [1] was found to be 10.6 z-score; in assay [2], 11.4 z-score; in assay [3], 9.7 z-score; in assay [4], 5.51 z-score; in assay [5] it was 9.95 z-score; in assay [6], 10 z-score. In addition, the binding signal in assay [7] is 6.82 z-score.

As to “CCGATTAACATCAGGGGAATCTATGATGTTAATCGGGTCTTGATTCGCTTGACGCTGCTG”, the binding signal in assay [1] turned out to be 8.26 z-score; in assay [2], 8.91 z-score; in assay [3], 10.6 z-score; in assay [4], 7.29 z-score; in assay [5], 5.84 z-score; in assay [6] it was 5.95 z-score. For the same sequence, the binding signal in assay [7] turned out to be 6.51 z-score.

Regarding “CCGATTAACATCAAAATTACCCCTGATGTTAATCGGGTCTTGATTCGCTTGACGCTGCTG”, the binding signal in assay [1] came out at 4.94 z-score; in assay [2] it was 6.27 z-score; in assay [3], 7.21 z-score; in assay [4] it was 7.33 z-score; in assay [5] it was 5.24 z-score; in assay [6], 6.34 z-score. For the same sequence, the binding signal in assay [7] worked out at 5.3 z-score.

Consider “CCGATTAACATCAAGGGGATTCCTGATGTTAATCGGGTCTTGATTCGCTTGACGCTGCTG”, for which the binding signal was 10.4 z-score in assay [1]; 10.4 z-score in assay [2]; 9.96 z-score in assay [3]; 2.68 z-score in assay [4]; 9.9 z-score in assay [5]; 7.84 z-score in assay [6]. In assay [7], the binding signal is 7.29 z-score.

As for “CCGATTAACATCAAGATTCCCCTTGATGTTAATCGGGTCTTGATTCGCTTGACGCTGCTG”, the binding signal in assay [1] was 7.59 z-score; in assay [2], 10 z-score; in assay [3], 10.8 z-score; in assay [4] it was 5.46 z-score; in assay [5], 6.62 z-score; in assay [6] it was 6.39 z-score. The sequence also gave a binding signal in assay [7] of 7.18 z-score.

Consider “CCGATTAACATCAGGAATTACCCTGATGTTAATCGGGTCTTGATTCGCTTGACGCTGCTG”, for which the binding signal was 4.56 z-score in assay [1]; 7.58 z-score in assay [2]; 4.97 z-score in assay [3]; 2.62 z-score in assay [4]; 6.61 z-score in assay [5]; 8.34 z-score in assay [6]. Also, the binding signal in assay [7] is 4.51 z-score.

Regarding “CCGATTAACATCAGAATATCCCCTGATGTTAATCGGGTCTTGATTCGCTTGACGCTGCTG”, the binding signal is 7.8 z-score in assay [1]; 7.86 z-score in assay [2]; 8.08 z-score in assay [3]; 3.97 z-score in assay [4]; 6.49 z-score in assay [5]; 5.85 z-score in assay [6]. In assay [7], the binding signal turned out to be 5.75 z-score.

On to “CCGATTAACATCAAAAATCTCCCTGATGTTAATCGGGTCTTGATTCGCTTGACGCTGCTG”, for which the binding signal in assay [1] was 3.7 z-score; in assay [2] it was 6.51 z-score; in assay [3], 6.86 z-score; in assay [4] it was 3.4 z-score; in assay [5], 2.94 z-score; in assay [6], 6.14 z-score. In addition, the binding signal in assay [7] came to 4.72 z-score.

For the sequence “CCGATTAACATCAGGGGAAATCATGATGTTAATCGGGTCTTGATTCGCTTGACGCTGCTG”, the binding signal came out at 7.92 z-score in assay [1]; 8.72 z-score in assay [2]; 11.1 z-score in assay [3]; 7.67 z-score in assay [4]; 5.47 z-score in assay [5]; 5.97 z-score in assay [6]. The binding signal in assay [7] was found to be 6.18 z-score.
